An excerpt weighted towards active compounds, which were near 3.2% of everything screened.
APOBEC3A inh = blocks human APOBEC3A ssDNA deamination. P31941. recombinant A3A, FAM/TAMRA ssDNA deamination fluorescence. inhibition, % at 20 µM. actives 0.41% (n = 330,000);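 active = at least 40% inhibition at 20 µM here, with at most 30% in a related deaminase screen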;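 also: plate controls were A3A with DMSO for no effect and wells lacking A3A enzyme for full effect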
Target sequence (P31941 whole entry, looked up): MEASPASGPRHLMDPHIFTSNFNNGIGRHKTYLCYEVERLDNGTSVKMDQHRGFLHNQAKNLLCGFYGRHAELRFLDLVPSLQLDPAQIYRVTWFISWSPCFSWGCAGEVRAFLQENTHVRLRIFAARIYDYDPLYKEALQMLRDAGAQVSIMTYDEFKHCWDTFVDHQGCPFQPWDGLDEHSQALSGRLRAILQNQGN
A3G deaminase = APOBEC3G (human) deaminase inhibition; Q9HC16; recombinant A3G, ssDNA deamination FAM/TAMRA fluorescence; inhibition, % at 20 µM; actives 0.28% (n = 330,000);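 active = inhibition of at least 40% at 20 µM, with no more than 30% in the related APOBEC3A deaminase screen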;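 also: plate controls were DMSO wells with A3G for no effect and wells lacking A3G enzyme for full effect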
NTR1 agonist = activates human neurotensin receptor 1; NTR1-U2OS beta-arrestin-GFP spot imaging, agonist mode; actives 0.17% (n = 330,000); activation, % at 20 µM;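 active = activation at or above 40% of the spot to cytoplasm intensity ratio, with at least 20 cells analyzed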;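 also: 0% = DMSO without peptide and 100% = 100 nM NTR1 peptide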
Target sequence (P30989 whole entry, looked up): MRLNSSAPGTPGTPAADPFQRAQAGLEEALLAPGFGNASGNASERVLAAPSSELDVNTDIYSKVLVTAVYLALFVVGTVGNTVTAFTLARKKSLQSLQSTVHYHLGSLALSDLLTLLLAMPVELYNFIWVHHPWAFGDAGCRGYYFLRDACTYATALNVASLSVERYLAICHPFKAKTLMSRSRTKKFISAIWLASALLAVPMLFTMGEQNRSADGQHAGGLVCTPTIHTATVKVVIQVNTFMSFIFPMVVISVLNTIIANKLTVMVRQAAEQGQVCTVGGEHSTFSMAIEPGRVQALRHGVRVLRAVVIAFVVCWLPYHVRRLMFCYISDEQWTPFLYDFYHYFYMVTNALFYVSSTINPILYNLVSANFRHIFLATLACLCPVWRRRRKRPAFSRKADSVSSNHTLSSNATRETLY
AHR act = human AHR activation; AHR-responsive luciferase reporter cells, luminescence; actives 2.5% (n = 320,000); AID 2796; activation, % at 5 µM; in the data active = activation above about 47%;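 also: 0% = vehicle wells and 100% = reference agonist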
* marks the source's active call; other numbers are inactive results; x = no result shown.

SMILES | APOBEC3A inh | A3G deaminase | NTR1 agonist | AHR act
Cc1ccc(/C(=N/Nc2ncnc3ccccc23)C(=O)O)cc1 | -7 | -4 | 6 | 59*
O=C(Nc1ccccc1F)c1oc2ccccc2c1NC(=O)C1CC1 | -5 | -6 | 0 | 57*
Cc1cccc(-c2nc(NCCCN3CCOCC3)c3ccccc3n2)c1 | -5 | -7 | 4 | 52*
CC(C)c1cccc(C(C)C)c1OCCCCCN1CCOCC1 | -2 | -7 | 0 | 0
Cn1c(C(=O)O)cc2cc(F)ccc21 | 0 | 1 | -1 | 54*
Cc1cc(C)c2[nH]c3nc(SCC(=O)O)nnc3c2c1 | -3 | 3 | 1 | 50*
COc1c(Br)cc(Br)cc1/C=N/NC(=O)c1ccncc1 | -3 | -2 | 1 | 57*
C=CCc1cc(C)cc(C)c1OCCn1cncn1 | 1 | 1 | 0 | 59*
COC(=O)c1ccc(=O)c2nc3/c(=C/O)c(O)cc(=O)c3[nH]c12 | x | x | x | 1
O=C(N/N=C/c1cccnc1)c1ccccc1Cl | -1 | -9 | 0 | 6
CCOC(=O)c1c(C)n(CCNC(C)=O)c2ccc(O)cc12 | -1 | 2 | -2 | 3
Cc1nn(-c2ccc(Cl)cc2)c2[nH]c(CCl)cc(=O)c12 | 6 | 2 | 0 | 16
Cc1ccc(NCC(=O)N/N=C/c2cccc(Br)c2)cc1 | -6 | -17 | 0 | 70*
Cc1ccc(Nc2nc(N)c([N+](=O)[O-])c(NCCO)n2)cc1C | 3 | 2 | -1 | 81*
CCOc1ccc(-n2c(N)c(-c3nc4ccccc4[nH]3)sc2=S)cc1 | 1 | 2 | 8 | 72*
O=C(CSc1ccc(-c2ccccn2)nn1)Nc1ccc(F)cc1F | -3 | -4 | 1 | 9
CCc1nnc(N/N=C/c2ccccc2Cl)n1N | -2 | 0 | 0 | 53*
C/C(=C/CCC(C)(O)C1CC[C@@]2(C)[C@@H]3CC=C4[C@@H](CC[C@H](O[C@H]5O[C@@H](CO)[C@H](O)[C@@H](O)[C@@H]5O)C4(C)C)[C@]3(C)C(=O)C[C@]12C)CO[C@@H]1O[C@H](CO)[C@@H](O)[C@H](O)[C@H]1O (stereo partly drawn) | -2 | -6 | -1 | -1
CCc1ccc(C(=O)/C=C2\Sc3ccccc3NC2=O)cc1 | 0 | -1 | -2 | 15
COc1ccc2[nH]c3c(=O)n(N)c(C)nc3c2c1 | -2 | -7 | -1 | 41
CN(C)/C=N/c1nc2nccc(-c3cccs3)n2n1 | -2 | -4 | 0 | 75*
CCC(C)[C@H](NC(=O)N1CC(=O)Nc2ccccc21)C(=O)Nc1nccs1 (stereo partly drawn) | 1 | 8 | 0 | 5
COc1ccc(OC)c2sc(NC(=O)C3CC3)nc12 | -6 | -5 | 0 | 75*
NC(=O)N/N=C/c1cn(-c2ccccc2)nc1-c1cccs1 | 4 | 0 | 5 | 33
CCCCC(=O)Nc1nc2ccc(C(=O)OC)cc2s1 | -4 | -5 | 0 | 0
SMILES | APOBEC3A inh | A3G deaminase | NTR1 agonist | AHR act
Cc1cc(C)c(C#N)c(Oc2ccccc2)n1 | 0 | 1 | 1 | -1
COc1ccc2nc(/C=N/NC(=O)[C@@H]3CCCN3C(=O)OC(C)(C)C)ccc2c1 | -5 | -7 | 0 | 1
COc1cc(-c2csc(N3CCOCC3)n2)cc(OC)c1OC | -2 | -7 | -2 | 37
Cc1ccc(N2CC(NC(=O)C3CC3)CC2=O)cc1 (stereo not drawn) | 0 | -1 | -1 | -1
O=C(CCNC(=O)c1ccc([N+](=O)[O-])cc1)Nc1nc2ccccc2[nH]1 | 0 | -8 | -1 | x
COc1cc(/C=N/Nc2nc3ccccc3s2)cc([N+](=O)[O-])c1O | 4 | 0 | 2 | 41
Cc1nn(-c2ccccc2)c2sc(C(=O)NNC(=O)COc3ccccc3)cc12 | 1 | 0 | 2 | 58*
COc1ccc(N2CCN(c3nc(=S)n(-c4ccccc4)c(C)c3C(C)=O)CC2)cc1 | -4 | -8 | 0 | 2
O=C(Cc1ccccc1[N+](=O)[O-])Nc1ccc2c(c1)OCO2 | -7 | -3 | 2 | 61*
O=C(O)C[C@H]1c2ccc(C(F)(F)F)cc2S(=O)(=O)N1C1CCCCC1 | 1 | -8 | -1 | 0
O=c1c2[nH]c3ccccc3c2ncn1C1CCCCC1 | 6 | 1 | 1 | 48*
C=CCOc1c(CNc2ccc(S(N)(=O)=O)cc2)cccc1OC | -1 | -6 | 0 | 8
S=c1[nH]nc(-c2cccc(Cl)c2)n1/N=C/c1ccc(-c2ccccc2Br)o1 | -6 | -9 | 11 | 4
Cc1noc(C(=O)N2CCN(c3ccc(F)cc3)CC2)c1Cl | -4 | -10 | 0 | 48*
COC(=O)C1=C(C)Nc2nnnn2C1c1ccccc1Cl (stereo not drawn) | -2 | -4 | 1 | 0
Cc1ccc(NC(=O)c2nc[nH]c2C(=O)NCCCCCNC(=O)OC(C)(C)C)cc1 | -2 | -6 | 10 | 8
O=C(Nc1nccs1)c1cc(N2CCOCC2)nc2ccccc12 | -21 | -7 | -1 | 76*
COC(=O)c1oc2ccccc2c1NC(=O)CN1CCCC1 | -5 | -6 | 3 | 54*
O=C1N=C(N2CCCCC2)S/C1=C\c1ccncc1 | 3 | 19 | -1 | 7
Nc1ccccc1N=Cc1ccc(-c2cccc(Cl)c2)o1 | -3 | -8 | 9 | 78*
COC(=O)c1ccc(NC(=O)CSc2nc(=O)n3cccc(C)c3n2)cc1 | -1 | -1 | 4 | 5
CC(NCC1(N2CCOCC2)CCCCC1)C(=O)Nc1ccc(Cl)cc1Cl (stereo not drawn) | -5 | -8 | 6 | 1
Cc1ccccc1NC(=O)c1ccc2c(c1)OCCO2 | 3 | 3 | -1 | -3
O=C(NC(=S)Nc1ccccc1O)c1cncc(Br)c1 | -4 | -5 | -2 | 54*
O=C(CSc1n[nH]c(-c2ccco2)n1)Nc1sc2c(c1C(=O)Nc1ccccc1)CCCC2 | -2 | -1 | 6 | 48*
SMILES | APOBEC3A inh | A3G deaminase | NTR1 agonist | AHR act
COC(=O)c1ccc(COc2ccc(C)cc2[N+](=O)[O-])o1 | -1 | -1 | 0 | 0
Fc1ccc(/C=C2\CCCC3=C2Nc2ncnn2C3c2ccc(F)cc2)cc1 (stereo not drawn) | -2 | 0 | 46* | -2
CCOc1ccc(S(=O)(=O)N(CC)CC(=O)N2CCOCC2)cc1C | -3 | -12 | 1 | 1
CCCCC(=O)NC(=O)NC(c1ccccc1)c1ccccc1 | 0 | -2 | 3 | 0
CCOc1ccc(-c2nnc(-c3ccncc3)o2)cc1 | -5 | -4 | -1 | 61*
CC(=O)/C(N=Nc1ccc(C(=O)O)cc1[N+](=O)[O-])=C(\C)O | 20 | -4 | 1 | -2
O=C1Cc2cc([N+](=O)[O-])ccc2N1c1c(Cl)cccc1Cl | 12 | 0 | 3 | -1
O=C(Nc1cccc2nsnc12)c1ccc(-c2cccc(Cl)c2)o1 | -4 | -3 | 4 | 52*
Cc1ccc(S(=O)(=O)N2CCCCC2)cc1NC(=O)Cn1cnc2c1c(=O)n(C)c(=O)n2C | -1 | -3 | 1 | x
C#CCNC(=O)C1=C[C@@H](c2cn(C(C)=O)c3ccccc23)C[C@@H](OCCCCO)O1 | -4 | -2 | 1 | 65*

Assay outcomes as filed in PubChem BioAssay.
